36 molecules from PubChem BioAssay (NCI) can be followed below.

Compounds without any hit were thinned out: in the full panel of roughly 79,000, 15% have a hit. Unmarked numbers belong to inactive results. Calls of active or inactive are those of the source. Rule as the data show it: active = growth inhibition above about 70%; inactive = the rest. Where a SMILES comes first, the peptide text is derived from it. [ ]: non-standard residue; d: D form. The star is where a group is joined. ξ: configuration not given here. ξAsp(βξ-Me) = CC(C(=O)O)C(N)C(=O)O; X11 = CC(N*)C1NC(=O)C2CCCCN2C1=O; ξAbu(3ξ-NH2) = CC(N)C(N)C(=O)O; X10 = CCC(C)CCC/C=C/CC(=O)*

Test [1] is described as follows: NCI Yeast Anticancer Drug Screen. Data for the rad50 strain (AID 155).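 Also: 0% = growth of vehicle-only cultures of the same strain.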 To be noted: S. cerevisiae rad50 strain growth inhibition; at 50.0 µM; stronger effect = higher value. In a few lines:
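Relative growth inhibition (compound vs vehicle) was measured in yeast with a defined repair-gene alteration.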

A short description of test [2]: NCI Yeast Anticancer Drug Screen. Data for the mec2-1 strain (AID 157). To be noted: S. cerevisiae mec2-1 strain, at 50.0 µM, stronger effect = higher value. In a few lines:
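Yeast mec2-1 mutant treated with compound. Readout: growth inhibition vs vehicle controls.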

Test [3] is described as follows: NCI Yeast Anticancer Drug Screen. Data for the sgs1 mgt1 strain (AID 161).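 Also: 0% = growth of cultures given vehicle only.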 As to conditions: S. cerevisiae sgs1 mgt1 strain, at 50.0 µM, stronger effect = higher value. Summed up:
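Genetically altered yeast, compound exposure, growth inhibition relative to vehicle.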

A short description of test [4]: NCI Yeast Anticancer Drug Screen. Data for the cln2 rad14 strain (AID 165).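 Also: 0% = growth equal to vehicle treated cultures.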 As to conditions: S. cerevisiae cln2 rad14 strain, at 50.0 µM, stronger effect = higher value. Summed up: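 cln2 rad14 yeast strain; compound exposure; growth inhibition read vs vehicle controls.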
Test [5] is described as follows: NCI Yeast Anticancer Drug Screen. Data for the bub3 strain (AID 167). To be noted: S. cerevisiae bub3 mutant strain, at 50.0 µM, stronger effect = higher value. Summed up:
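Screening used yeast with an engineered genetic alteration affecting cell cycle control. Compound-exposed cultures were compared with vehicle cultures, and reduced growth was taken as inhibition.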

Test [6] in a line: NCI Yeast Anticancer Drug Screen. Data for the mlh1 rad18 strain (AID 175). To be noted: S. cerevisiae mlh1 rad18 strain growth inhibition; at 50.0 µM; stronger effect = higher value. Summed up: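 Yeast w/ defined DNA-repair lesions; compound exposure; growth vs vehicle controls → % inhibition.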

Take `COc1ccccc1N=Nc1c(C)nc(N)nc1-c1ccccc1`: the growth inhibition in test [1] is 23.1%; in test [2], 10.4%; in test [3] it was 25.9%; in test [4], 7.9%; in test [5] it was 4.6%; in test [6], 23.6%.
With `CCc1nnc2sc3c(Cl)c4nn5c(CC)nnc5sc4c(Cl)c3nn12`, the growth inhibition in test [1] was 37.2%; in test [2] it was -6.2%; in test [3] it was 16.8%; in test [4], 24.2%; in test [5], -0.3%; in test [6], 12.5%.
Consider `COc1ccccc1C(c1ccccc1OC)c1ccccc1C(=O)O`, for which the growth inhibition is 14.5% in test [1]; -3.35% in test [2]; 5.75% in test [3]; 15% in test [4]; 6.05% in test [5]; 26.9% in test [6].
Turning to `N/C(=N\O)C(=O)c1ccccc1`, the growth inhibition is 9.8% in test [1]; -12.8% in test [2]; -5.8% in test [3]; -5.3% in test [4]; 2.35% in test [5]; 3.95% in test [6].
As for `COC(=O)[CH2][Ge]([c]1ccccc1)[c]1ccccc1.COC(=O)[CH2][Ge]([c]1ccccc1)[c]1ccccc1`, the growth inhibition in test [1] is 15.8%; in test [2], 9.15%; in test [3], 37.3%; in test [4], -5%; in test [5] it was -12.2%; in test [6], -8.3%.
Turning to `CCC(C)(O)C(=O)O` (stereo unspecified), the growth inhibition in test [1] was 9.8%; in test [2] it was -9.4%; in test [3], -32.4%; in test [4], -4.75%; in test [5], -13.3%; in test [6] it was -15.2%.
Turning to `O=C(Cc1nc(-c2ccccc2)cc(=O)n1-c1ccccc1Cl)c1ccncc1`, the growth inhibition in test [1] was 32.4%; in test [2], 12.5%; in test [3] it was -6.3%; in test [4], 21.2%; in test [5] it was -1.2%; in test [6], 20.4%.
For the molecule `CC(O)(c1ccco1)c1nc2ccccc2s1` (stereo unspecified), the growth inhibition in test [1] is -10.4%; in test [2], 15.6%; in test [3], 0.55%; in test [4] it was -6.2%; in test [5], -1.25%; in test [6] it was -11.8%.
Consider `CC(=O)/C(C=Nc1c(C)n(C)n(C)c1=O)=C(/O)c1ccccc1`, for which the growth inhibition was 0.15% in test [1]; 4.05% in test [2]; -10.4% in test [3]; 7.55% in test [4]; -19.6% in test [5]; 16% in test [6].
For `CN(C)CC1OCCc2ccccc21` (stereo unspecified), the growth inhibition in test [1] was 10.1%; in test [2], 2.9%; in test [3], 3.75%; in test [4], 0.6%; in test [5], 6.05%; in test [6], 10%.
`COc1cc(C=O)cc(O)c1O`: the growth inhibition is 11.8% in test [1]; 3.05% in test [2]; -10.6% in test [3]; -19.2% in test [4]; -1.9% in test [5]; -0.6% in test [6].
On to `CCCC(=O)Nc1ccc(OCC)cc1`, for which the growth inhibition was -9.5% in test [1]; -4.1% in test [2]; -11.8% in test [3]; -49.5% in test [4]; -18.8% in test [5]; -16.6% in test [6].
As to `COc1cc2c3c(c1)nc(C)n3C(=O)C(C)S2` (stereo unspecified), the growth inhibition in test [1] was -26.8%; in test [2] it was -46.9%; in test [3] it was -22.9%; in test [4], 12.3%; in test [5] it was 11.3%; in test [6], -22%.
Regarding `NNC(=O)CC(O)C(=O)NN` (stereo unspecified), the growth inhibition in test [1] is -4.7%; in test [2] it was -0.8%; in test [3], -1.85%; in test [4], 11.4%; in test [5], -1.75%; in test [6] it was 4.75%.
Regarding `CCCC(C)C(=O)OC1CCCCC1C` (stereo unspecified), the growth inhibition in test [1] is -0.95%; in test [2], 4.25%; in test [3], -7.85%; in test [4], -45.6%; in test [5] it was 8.1%; in test [6] it was 0.6%.
In the case of `CC1OC(OC23C(=O)CC(C)(O)CC2(O)C=CC2=C3C(=O)c3ccc(C4CC(OC5CCC(OC6CC(O)C(O)C(C)O6)C(C)O5)C(O)C(C)O4)c(O)c3C2=O)CCC1O` (stereo unspecified), the growth inhibition in test [1] is 1.4%; in test [2], -7.95%; in test [3], 5.75%; in test [4], -0.5%; in test [5] it was -0.25%; in test [6], 18.1%.
For `CC(C)CNC(=O)C(=O)NCC(C)C`, the growth inhibition in test [1] was -4.65%; in test [2], -9.7%; in test [3], -1.6%; in test [4], -41.5%; in test [5], -21.4%; in test [6], -2.4%.
Consider `CCN(Cc1ccc(S(=O)(=O)O)cc1)c1cccc(S(=O)(=O)O)c1`, for which the growth inhibition is 14.1% in test [1]; 26.4% in test [2]; 18.4% in test [3]; -20.9% in test [4]; -18.2% in test [5]; 9.35% in test [6].
Turning to `COc1cc(/C=C/C(=O)NCCc2c[nH]c3ccc(O)cc23)ccc1O`, the growth inhibition is -9.25% in test [1]; -0.75% in test [2]; 9.3% in test [3]; 11.8% in test [4]; 3.15% in test [5]; 6.75% in test [6].
On to `COc1ccc(C2=C(N)c3c(Cl)cccc3C2=O)cc1`, for which the growth inhibition in test [1] was 6.35%; in test [2], 3.4%; in test [3] it was 30.2%; in test [4] it was 14.8%; in test [5] it was 21.5%; in test [6] it was -58.2%.
In the case of `CCCCC[CH2][Sn]([CH2]CCCCC)([CH2]CCCCC)[NH]S(=O)(=O)c1ccc(C)cc1`, the growth inhibition in test [1] is 99.3% (active); in test [2], 99.6% (active); in test [3], 99.5% (active); in test [4], 99% (active); in test [5], 99.2% (active); in test [6] it was 99.3% (active).
As to `CCC(C)CCC/C=C/CC(=O)NC(CC(=O)O)C(=O)NC(C(=O)NC(CC(=O)O)C(=O)NCC(=O)NC(CC(=O)O)C(=O)NCC(=O)NC(C(=O)NC(C(=O)N1CCCC1C(=O)NC(C)C1NC(=O)C2CCCCN2C1=O)C(C)C)C(C)N)C(C)C(=O)O` (stereo not drawn) (X10-D[ξAsp(βξ-Me)]DGDG[ξAbu(3ξ-NH2)]VP-X11; configuration not given here), the growth inhibition is -38.3% in test [1]; -42.5% in test [2]; -56.2% in test [3]; -67.4% in test [4]; -29.5% in test [5]; -25.9% in test [6].
With `CC1(C)CC[C@]2(C(=O)O)CC[C@]3(C)C(=CC[C@@H]4[C@@]5(C)CC[C@H](OC6OC(C(=O)O)C(O)C(O)C6O)C(C)(C)[C@@H]5CC[C@]43C)[C@@H]2C1` (stereo partly specified), the growth inhibition in test [1] was 90.8% (active); in test [2], 91% (active); in test [3], 91.7% (active); in test [4], 92.5% (active); in test [5], 91.3% (active); in test [6] it was 88.7% (active).
For `CC(=O)NNc1ccc(C(=O)O)cc1`, the growth inhibition is 13.2% in test [1]; 1% in test [2]; 1.85% in test [3]; -13.4% in test [4]; -2.7% in test [5]; -2.4% in test [6].
On to `C[Si](C)(C)C#CC(O)CS(=O)c1ccccc1` (stereo unspecified), for which the growth inhibition in test [1] was -19.5%; in test [2], -19.4%; in test [3], -13.3%; in test [4], -3.7%; in test [5] it was -6.45%; in test [6], -17.1%.
On to `C[N+]1(CCc2ccccc2)CCOCC1`, for which the growth inhibition is -13.6% in test [1]; 3.9% in test [2]; 0.8% in test [3]; -38% in test [4]; 1.5% in test [5]; 2.8% in test [6].
Regarding `Cn1nnc(CC[N+]2(C)CCOCC2)n1`, the growth inhibition in test [1] is -3.35%; in test [2] it was 3.45%; in test [3], -3.35%; in test [4], -24.5%; in test [5] it was 6.05%; in test [6], 3.9%.
Regarding `C[CH2][Ge]([CH2]C)([CH2]C)[O]C(=O)CCC(=O)[O][Ge]([CH2]C)([CH2]C)[CH2]C`, the growth inhibition in test [1] is -2.1%; in test [2], -2.9%; in test [3] it was -3.7%; in test [4], -66.7%; in test [5], -0.45%; in test [6] it was 14.7%.
`CCOc1ccc(N=Nc2c(C)nc(N)nc2-c2ccccc2)cc1`: the growth inhibition was 20.1% in test [1]; -14.7% in test [2]; 4.1% in test [3]; -4.75% in test [4]; 35.4% in test [5]; 24.4% in test [6].
For the molecule `CCOC(=O)C(CC(C)C)NC(=O)c1cnc2ccccc2c1` (stereo unspecified), the growth inhibition in test [1] was 26.6%; in test [2], -0.7%; in test [3], 25.6%; in test [4], -13.8%; in test [5] it was 26.2%; in test [6] it was 21.9%.
With `CSc1ccccc1N1C(=O)CSC1=S`, the growth inhibition in test [1] is -7.8%; in test [2], 4.4%; in test [3] it was 41.5%; in test [4] it was 19.1%; in test [5], -4.1%; in test [6], 22.2%.
`CCCCCCCCCCOC(=O)c1ccccc1O`: the growth inhibition is -4.95% in test [1]; -7.15% in test [2]; 3.1% in test [3]; -111% in test [4]; 4.4% in test [5]; -10.4% in test [6].
As to `CC(=O)O.Cl.NC1C([O-])OC(CO)C(O)C1O.O=C1OC(C(O)CO)C([O-])=C1[OH2+].[Cu+2]` (stereo unspecified), the growth inhibition in test [1] is 21.3%; in test [2], 8.3%; in test [3], -9.6%; in test [4], 5.95%; in test [5], 5.05%; in test [6], 17.2%.
Take `CCC(=O)OCCOC(=O)CC`: the growth inhibition in test [1] was 26.8%; in test [2], 16.7%; in test [3], 6.9%; in test [4] it was 18.6%; in test [5] it was 23.6%; in test [6], 9.25%.
With `O=[N+]([O-])c1ccc(Cl)c(/C=C/c2ncccn2)c1`, the growth inhibition in test [1] was 11.4%; in test [2], 10.1%; in test [3] it was 7.9%; in test [4], -28.1%; in test [5], -1.45%; in test [6] it was 13.9%.
In the case of `COC(=O)/C=C(/N)CC(=O)OC`, the growth inhibition in test [1] was 16.9%; in test [2] it was -25.4%; in test [3], -8.35%; in test [4], 10.9%; in test [5], -15.9%; in test [6], 1.75%.
